Data taken from the supplement of paper PMC11732987, “Enantioselective OTUD7B fragment discovery through chemoproteomics screening and high-throughput optimisation” (Communications Chemistry, 2025).
Values without a mark were called inactive.

Legend:
Test in all cases: log2 ratio of Biotin-Ahx-Ub-VS probe labelling (fragment/DMSO); higher = less target engagement (more negative = stronger competition), active = hit call of the paper (q ≤ 0.05, log2 ratio ≤ -1)
Conditions in all cases: compound concentration: 200 uM; treatment time: 3 h
[1] = biological target: T1, OTUD6B (UniProt Q8N6M0)
T1 sequence (whole entry): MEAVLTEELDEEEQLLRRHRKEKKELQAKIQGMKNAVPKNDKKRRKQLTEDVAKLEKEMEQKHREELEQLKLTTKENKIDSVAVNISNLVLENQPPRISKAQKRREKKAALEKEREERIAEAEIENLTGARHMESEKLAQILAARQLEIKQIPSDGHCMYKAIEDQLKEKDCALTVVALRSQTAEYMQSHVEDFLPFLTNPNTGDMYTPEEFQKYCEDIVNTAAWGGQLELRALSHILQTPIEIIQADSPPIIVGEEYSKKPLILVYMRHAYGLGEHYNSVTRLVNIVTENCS
In short: (§1)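 HEK293T lysate (495 µg per sample, in Tris/CHAPS/IGEPAL buffer with protease inhibitors) was treated in triplicate with fragment at 200 µM or with DMSO for 3 h. It was then treated with Biotin-Ahx-Ub-VS (0.5 µM final) for 1 h. Labelled DUBs were NeutrAvidin-enriched, digested with LysC and trypsin, and run by diaPASEF LC-MS/MS. Spectronaut label-free quantities were global-median-normalised. Values are average log2 ratios fragment/DMSO by unpaired t-test, using proteins with ≥2 unique peptides.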

[2] = biological target: T2, OTUD7B (UniProt Q6GQQ9)
T2 sequence (whole entry): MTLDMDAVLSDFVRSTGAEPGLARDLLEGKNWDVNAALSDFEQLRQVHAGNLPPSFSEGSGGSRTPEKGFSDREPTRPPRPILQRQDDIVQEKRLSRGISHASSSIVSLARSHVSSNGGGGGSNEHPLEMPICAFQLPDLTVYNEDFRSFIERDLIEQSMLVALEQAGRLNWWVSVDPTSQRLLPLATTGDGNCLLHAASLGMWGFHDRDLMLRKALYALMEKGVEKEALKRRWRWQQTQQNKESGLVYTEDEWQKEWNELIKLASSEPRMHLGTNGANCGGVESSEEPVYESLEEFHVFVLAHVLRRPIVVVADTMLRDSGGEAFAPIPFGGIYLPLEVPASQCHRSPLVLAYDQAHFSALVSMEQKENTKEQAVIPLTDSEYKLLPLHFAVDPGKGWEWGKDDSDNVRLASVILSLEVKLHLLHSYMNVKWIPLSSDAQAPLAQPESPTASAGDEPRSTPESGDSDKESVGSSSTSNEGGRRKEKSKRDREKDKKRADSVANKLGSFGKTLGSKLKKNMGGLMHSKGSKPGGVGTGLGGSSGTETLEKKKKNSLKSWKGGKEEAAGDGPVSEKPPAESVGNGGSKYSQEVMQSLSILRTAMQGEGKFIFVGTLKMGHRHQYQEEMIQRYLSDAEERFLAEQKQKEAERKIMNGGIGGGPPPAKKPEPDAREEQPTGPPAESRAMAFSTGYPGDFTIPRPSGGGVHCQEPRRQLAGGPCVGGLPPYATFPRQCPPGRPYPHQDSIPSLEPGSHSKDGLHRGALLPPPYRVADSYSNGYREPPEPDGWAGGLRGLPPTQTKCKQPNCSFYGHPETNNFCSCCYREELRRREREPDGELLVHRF
In short: as §1

[3] = biological target: PRPF8 (UniProt Q6P2Q9)
In short: as §1

[4] = biological target: T3, PSMD7 (UniProt P51665)
T3 sequence (whole entry): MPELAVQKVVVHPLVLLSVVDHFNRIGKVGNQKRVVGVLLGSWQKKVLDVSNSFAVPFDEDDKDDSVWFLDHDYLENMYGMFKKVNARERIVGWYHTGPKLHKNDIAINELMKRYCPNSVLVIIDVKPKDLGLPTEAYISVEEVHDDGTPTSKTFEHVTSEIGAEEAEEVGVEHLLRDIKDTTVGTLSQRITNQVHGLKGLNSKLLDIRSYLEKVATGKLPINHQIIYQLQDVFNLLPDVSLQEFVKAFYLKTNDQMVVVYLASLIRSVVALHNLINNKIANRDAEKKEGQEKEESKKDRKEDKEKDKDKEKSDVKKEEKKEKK
In short: as §1

[5] = biological target: UCHL1 (UniProt P09936)
Chain of UCHL1 (P09936 whole entry, looked up): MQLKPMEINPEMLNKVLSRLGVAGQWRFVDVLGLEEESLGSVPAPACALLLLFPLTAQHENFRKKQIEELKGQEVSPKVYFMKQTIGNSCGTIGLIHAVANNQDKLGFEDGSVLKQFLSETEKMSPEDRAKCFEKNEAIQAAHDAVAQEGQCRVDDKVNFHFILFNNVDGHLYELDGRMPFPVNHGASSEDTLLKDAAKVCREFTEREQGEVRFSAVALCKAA
In short: as §1

[6] = biological target: T4, UCHL3 (UniProt P15374)
T4 sequence (whole entry): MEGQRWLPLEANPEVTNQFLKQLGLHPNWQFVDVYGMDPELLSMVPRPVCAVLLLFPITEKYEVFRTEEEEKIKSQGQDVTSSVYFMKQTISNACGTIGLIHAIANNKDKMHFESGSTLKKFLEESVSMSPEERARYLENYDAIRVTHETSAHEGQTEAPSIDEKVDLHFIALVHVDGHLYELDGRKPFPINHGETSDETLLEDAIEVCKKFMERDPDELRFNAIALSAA
In short: as §1

[7] = biological target: T5, UCHL5 (UniProt Q9Y5K5)
T5 sequence (whole entry): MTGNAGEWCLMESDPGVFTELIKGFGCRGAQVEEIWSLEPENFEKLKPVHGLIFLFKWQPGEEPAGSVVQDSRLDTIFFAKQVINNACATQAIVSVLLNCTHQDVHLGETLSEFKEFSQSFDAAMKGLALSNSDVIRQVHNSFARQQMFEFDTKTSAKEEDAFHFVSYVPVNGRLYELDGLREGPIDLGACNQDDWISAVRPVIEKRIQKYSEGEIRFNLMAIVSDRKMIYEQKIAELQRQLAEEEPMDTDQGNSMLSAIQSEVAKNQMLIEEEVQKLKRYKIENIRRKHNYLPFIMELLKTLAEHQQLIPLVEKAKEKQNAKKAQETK
In short: as §1

[8] = biological target: USP10 (UniProt Q14694)
Chain of USP10 (Q14694 whole entry): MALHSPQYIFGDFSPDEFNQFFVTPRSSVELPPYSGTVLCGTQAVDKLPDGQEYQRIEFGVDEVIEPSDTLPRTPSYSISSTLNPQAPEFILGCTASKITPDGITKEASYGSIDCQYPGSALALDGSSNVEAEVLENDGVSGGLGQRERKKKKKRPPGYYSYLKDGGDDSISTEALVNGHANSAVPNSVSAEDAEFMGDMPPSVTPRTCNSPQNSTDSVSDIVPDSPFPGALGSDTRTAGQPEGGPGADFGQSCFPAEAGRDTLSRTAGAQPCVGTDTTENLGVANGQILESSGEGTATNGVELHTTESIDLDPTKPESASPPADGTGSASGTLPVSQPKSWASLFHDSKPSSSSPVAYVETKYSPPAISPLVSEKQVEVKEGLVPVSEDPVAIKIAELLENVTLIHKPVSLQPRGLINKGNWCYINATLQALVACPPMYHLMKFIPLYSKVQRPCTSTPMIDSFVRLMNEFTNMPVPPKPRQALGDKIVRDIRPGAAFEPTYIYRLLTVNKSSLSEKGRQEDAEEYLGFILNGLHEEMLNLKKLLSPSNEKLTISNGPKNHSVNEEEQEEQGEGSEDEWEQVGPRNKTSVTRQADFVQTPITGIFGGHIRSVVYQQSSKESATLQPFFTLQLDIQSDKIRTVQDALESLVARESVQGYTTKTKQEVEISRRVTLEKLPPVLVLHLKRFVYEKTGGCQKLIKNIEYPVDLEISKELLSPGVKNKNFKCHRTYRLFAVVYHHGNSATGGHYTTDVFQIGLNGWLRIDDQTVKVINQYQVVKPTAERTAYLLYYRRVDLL
In short: as §1

[9] = biological target: T6, USP15 (UniProt Q9Y4E8)
T6 sequence (whole entry): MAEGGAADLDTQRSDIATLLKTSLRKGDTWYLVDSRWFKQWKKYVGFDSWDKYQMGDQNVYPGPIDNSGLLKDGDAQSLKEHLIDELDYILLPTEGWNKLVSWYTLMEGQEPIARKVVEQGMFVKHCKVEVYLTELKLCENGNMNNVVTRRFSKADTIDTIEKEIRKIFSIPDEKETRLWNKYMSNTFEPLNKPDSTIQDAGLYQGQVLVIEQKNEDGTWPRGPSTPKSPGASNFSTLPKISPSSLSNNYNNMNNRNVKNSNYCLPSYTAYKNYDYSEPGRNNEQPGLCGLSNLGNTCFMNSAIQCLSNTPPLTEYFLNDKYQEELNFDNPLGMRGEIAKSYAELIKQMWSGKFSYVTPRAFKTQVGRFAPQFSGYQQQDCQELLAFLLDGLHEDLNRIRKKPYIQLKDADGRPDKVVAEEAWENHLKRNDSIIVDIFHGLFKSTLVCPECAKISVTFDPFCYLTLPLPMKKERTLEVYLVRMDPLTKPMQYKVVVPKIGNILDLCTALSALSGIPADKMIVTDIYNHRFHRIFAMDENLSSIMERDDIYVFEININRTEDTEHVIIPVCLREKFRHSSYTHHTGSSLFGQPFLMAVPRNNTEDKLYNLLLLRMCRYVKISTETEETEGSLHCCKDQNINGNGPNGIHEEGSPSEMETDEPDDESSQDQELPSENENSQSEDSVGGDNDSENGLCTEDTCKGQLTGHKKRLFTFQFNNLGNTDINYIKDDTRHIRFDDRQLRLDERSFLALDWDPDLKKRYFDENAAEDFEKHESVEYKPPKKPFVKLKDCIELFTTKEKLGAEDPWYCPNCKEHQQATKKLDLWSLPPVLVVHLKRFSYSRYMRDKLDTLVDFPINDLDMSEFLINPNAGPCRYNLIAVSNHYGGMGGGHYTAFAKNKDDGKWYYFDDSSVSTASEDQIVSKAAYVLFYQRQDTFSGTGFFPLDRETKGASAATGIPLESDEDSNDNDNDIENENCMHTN
In short: as §1

[10] = biological target: USP16 (UniProt Q9Y5T5)
Chain of USP16 (Q9Y5T5 whole entry, looked up): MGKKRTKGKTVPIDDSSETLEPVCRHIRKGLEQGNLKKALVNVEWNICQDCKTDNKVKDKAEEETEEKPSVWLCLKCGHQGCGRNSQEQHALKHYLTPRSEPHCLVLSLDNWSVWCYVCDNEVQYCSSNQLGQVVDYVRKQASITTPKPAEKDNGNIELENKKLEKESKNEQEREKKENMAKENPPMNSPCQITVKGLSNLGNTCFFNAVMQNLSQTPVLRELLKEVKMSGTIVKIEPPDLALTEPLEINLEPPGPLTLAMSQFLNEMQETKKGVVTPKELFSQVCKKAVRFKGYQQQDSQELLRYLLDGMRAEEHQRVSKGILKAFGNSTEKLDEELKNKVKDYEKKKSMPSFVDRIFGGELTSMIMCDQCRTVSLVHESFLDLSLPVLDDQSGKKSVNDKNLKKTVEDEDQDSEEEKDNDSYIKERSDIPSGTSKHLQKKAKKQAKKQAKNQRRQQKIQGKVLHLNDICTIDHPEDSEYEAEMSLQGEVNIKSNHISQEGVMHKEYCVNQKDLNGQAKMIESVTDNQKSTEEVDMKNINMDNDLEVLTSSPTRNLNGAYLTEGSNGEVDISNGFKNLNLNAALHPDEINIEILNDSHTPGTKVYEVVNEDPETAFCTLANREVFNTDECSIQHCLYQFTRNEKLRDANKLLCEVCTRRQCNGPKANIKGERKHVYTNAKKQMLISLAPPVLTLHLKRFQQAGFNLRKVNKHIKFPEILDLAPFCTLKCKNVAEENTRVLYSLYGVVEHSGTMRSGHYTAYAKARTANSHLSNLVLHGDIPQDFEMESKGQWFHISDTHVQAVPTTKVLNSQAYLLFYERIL
In short: as §1

Cc1cccc(N(CCC#N)C(=O)CCl)c1C
log2 ratio of Biotin-Ahx-Ub-VS probe labelling [1]: 0.027
log2 ratio of Biotin-Ahx-Ub-VS probe labelling [2]: -1.2 (active)
log2 ratio of Biotin-Ahx-Ub-VS probe labelling [3]: 0.241
log2 ratio of Biotin-Ahx-Ub-VS probe labelling [4]: 0.0381
log2 ratio of Biotin-Ahx-Ub-VS probe labelling [5]: -1.09 (active)
log2 ratio of Biotin-Ahx-Ub-VS probe labelling [6]: 0.389
log2 ratio of Biotin-Ahx-Ub-VS probe labelling [7]: -0.0436
log2 ratio of Biotin-Ahx-Ub-VS probe labelling [8]: -0.0111
log2 ratio of Biotin-Ahx-Ub-VS probe labelling [9]: -0.0542
log2 ratio of Biotin-Ahx-Ub-VS probe labelling [10]: -0.0303
